“And” between values parts separate entries of the source, which are not always exact repeats. Identical values can stand only once. A structure can be active in one record and inactive in another. The source made the active and inactive calls. How the source made its calls: active means hit-call score of the fitted dose curve at least 0.9, where 1 is the maximum; inactive means score below 0.9.
Columns and labels:
[1] = ATG_ISRE_CIS: Attagene CIS-FACTORIAL HepG2 Assay for human Interferon Regulatory Factor 1 (IRF1) binding to an Interferon-Stimulated Response Element (ISRE) (AID 2282948); conditions: HepG2 ISRE cis-reporter (Attagene), mRNA transcription readout; actives raise or lower the signal
Summary of the method: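 Read-out: fluorescent RT-PCR products resolved by capillary electrophoresis, reporting endogenous transcription factor activity via ISRE-driven reporter mRNA in transfected HepG2 cells dosed for 24 h; gain or loss fitted relative to DMSO.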

[2] = ATG_M_32_CIS: Attagene CIS-FACTORIAL HepG2 Assay for M32 Transcription Factor (Internal Marker) (AID 2282949); conditions: HepG2 Attagene cis-factorial M32 reporter, mRNA; actives raise or lower the signal;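 further: background control marker of the multiplexed CIS panel rather than a real target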
Summary of the method: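 Using DMSO as baseline, bidirectional curve fits were applied to reporter mRNA signals. These came from transiently transfected HepG2 cells exposed for 24 h, with RNA analysed by RT-PCR, FAM primer extension, HpaI digestion and CE.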

[3] = target: Hypoxia-inducible factor 1-alpha (Homo sapiens) (UniProt Q16665); assay: ATG_HIF1a_CIS: Attagene CIS-FACTORIAL HepG2 Assay for human Hypoxia Inducible Factor 1 (HIF1A) (AID 2282951); conditions: HepG2 Attagene cis-factorial HIF1a reporter transcription; actives raise or lower the signal
Sequence of Hypoxia-inducible factor 1-alpha (Homo sapiens) (Q16665 whole entry, looked up, the tested form may be a part): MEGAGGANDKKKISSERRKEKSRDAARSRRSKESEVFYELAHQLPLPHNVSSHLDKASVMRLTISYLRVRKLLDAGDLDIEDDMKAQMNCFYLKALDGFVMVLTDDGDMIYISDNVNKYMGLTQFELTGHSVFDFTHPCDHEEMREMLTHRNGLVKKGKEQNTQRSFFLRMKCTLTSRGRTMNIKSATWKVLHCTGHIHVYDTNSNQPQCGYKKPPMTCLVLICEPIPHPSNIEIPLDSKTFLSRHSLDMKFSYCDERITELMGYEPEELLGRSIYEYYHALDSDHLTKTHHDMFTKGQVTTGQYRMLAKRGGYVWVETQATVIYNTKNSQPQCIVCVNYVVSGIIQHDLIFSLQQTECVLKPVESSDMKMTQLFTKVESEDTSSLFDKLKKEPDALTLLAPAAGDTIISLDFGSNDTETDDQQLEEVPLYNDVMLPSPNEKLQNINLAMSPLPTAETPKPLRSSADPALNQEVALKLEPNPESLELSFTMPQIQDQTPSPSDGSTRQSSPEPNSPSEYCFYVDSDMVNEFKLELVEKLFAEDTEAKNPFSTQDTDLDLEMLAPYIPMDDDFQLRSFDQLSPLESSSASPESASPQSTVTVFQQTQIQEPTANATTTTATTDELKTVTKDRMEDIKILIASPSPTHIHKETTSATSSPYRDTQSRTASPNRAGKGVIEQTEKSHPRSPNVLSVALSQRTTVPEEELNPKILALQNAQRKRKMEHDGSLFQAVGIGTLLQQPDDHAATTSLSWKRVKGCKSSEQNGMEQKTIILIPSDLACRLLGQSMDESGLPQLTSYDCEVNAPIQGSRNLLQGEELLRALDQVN
Summary of the method: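 Transient MRTU transfection of human HepG2 liver cells, 24 h compound treatment, then total RNA isolation, oligo(dT) reverse transcription, PCR amplification, fluorescent labelling and capillary electrophoresis of reporter fragments. Gain or loss relative to DMSO.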

[4] = target: Hepatocyte nuclear factor 6 (Homo sapiens) (UniProt Q9UBC0); assay: ATG_HNF6_CIS: Attagene CIS-FACTORIAL HepG2 Assay for human Hepatocyte Nuclear Factor 6 (HNF6) (AID 2282952); conditions: HepG2 Attagene cis-factorial HNF6 reporter transcription; actives raise or lower the signal
Sequence of Hepatocyte nuclear factor 6 (Homo sapiens) (Q9UBC0 whole entry, looked up, the tested form may be a part): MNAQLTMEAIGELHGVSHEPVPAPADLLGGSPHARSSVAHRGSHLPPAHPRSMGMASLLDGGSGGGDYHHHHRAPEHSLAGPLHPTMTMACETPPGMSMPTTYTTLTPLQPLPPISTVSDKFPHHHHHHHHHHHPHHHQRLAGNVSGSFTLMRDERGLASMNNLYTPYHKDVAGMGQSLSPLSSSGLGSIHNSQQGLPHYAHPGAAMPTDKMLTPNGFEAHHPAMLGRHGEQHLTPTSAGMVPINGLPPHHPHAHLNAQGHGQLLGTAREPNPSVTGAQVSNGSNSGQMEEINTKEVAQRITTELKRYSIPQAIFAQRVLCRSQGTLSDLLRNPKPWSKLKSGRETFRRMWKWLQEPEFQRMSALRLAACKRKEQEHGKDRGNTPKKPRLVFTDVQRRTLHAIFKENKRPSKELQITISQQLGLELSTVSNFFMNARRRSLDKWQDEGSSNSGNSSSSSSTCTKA
Summary of the method: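 Twenty-four-hour chemical treatment of reporter-transfected HepG2 cells precedes RNA isolation, DNase-treated reverse transcription and PCR of reporter sequences. Labelled fragments are sized by capillary electrophoresis and fitted bidirectionally versus DMSO.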

[5] = target: Heat shock factor protein 1 (Homo sapiens) (UniProt Q00613); assay: ATG_HSE_CIS: Attagene CIS-FACTORIAL HepG2 Assay for human Heat Shock Transcription Factor 1 (HSE) (AID 2282953); conditions: HepG2 HSE cis-reporter, Attagene RNA transcription; actives raise or lower the signal
Sequence of Heat shock factor protein 1 (Homo sapiens) (Q00613 whole entry, looked up): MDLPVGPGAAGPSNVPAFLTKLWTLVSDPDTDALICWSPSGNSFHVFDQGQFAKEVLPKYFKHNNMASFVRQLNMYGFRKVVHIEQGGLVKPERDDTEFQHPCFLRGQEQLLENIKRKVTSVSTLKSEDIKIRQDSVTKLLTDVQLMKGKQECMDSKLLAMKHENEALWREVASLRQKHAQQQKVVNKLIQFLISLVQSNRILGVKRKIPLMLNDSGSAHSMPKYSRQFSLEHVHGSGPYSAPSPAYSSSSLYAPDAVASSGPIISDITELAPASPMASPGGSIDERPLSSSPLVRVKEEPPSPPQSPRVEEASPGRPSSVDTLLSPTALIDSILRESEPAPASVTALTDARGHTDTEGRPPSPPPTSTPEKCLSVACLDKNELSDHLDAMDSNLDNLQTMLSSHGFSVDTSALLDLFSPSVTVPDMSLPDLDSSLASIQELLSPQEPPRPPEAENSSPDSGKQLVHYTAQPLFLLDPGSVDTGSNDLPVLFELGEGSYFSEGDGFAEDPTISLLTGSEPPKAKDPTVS
Summary of the method: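 Endogenous transcription factor activity in transiently transfected HepG2, read as reporter mRNA by RT-PCR with fluorescent capillary electrophoresis after 24 h. Gain or loss of signal fitted versus DMSO baseline.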

[6] = ATG_MRE_CIS: Attagene CIS-FACTORIAL HepG2 Assay for human Metal Responsive Element (MRE) (AID 2282954); conditions: HepG2 MRE cis-reporter transcription, Attagene multiplex; actives raise or lower the signal
Summary of the method: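 RT-PCR/capillary electrophoresis readout of reporter mRNA, 24 h post-dosing, in HepG2 cells transfected with multiplexed cis-regulated reporter constructs. Gain or loss of signal fitted bidirectionally against DMSO baseline.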

[7] = target: Paired box protein Pax-6 (Homo sapiens) (UniProt P26367); assay: ATG_Pax6_CIS: Attagene CIS-FACTORIAL HepG2 Assay for human Paired Box 6 (PAX6) (AID 2282956); conditions: HepG2 CIS-FACTORIAL PAX6 reporter transcription, RNA readout; actives raise or lower the signal
Sequence of Paired box protein Pax-6 (Homo sapiens) (P26367 whole entry, looked up): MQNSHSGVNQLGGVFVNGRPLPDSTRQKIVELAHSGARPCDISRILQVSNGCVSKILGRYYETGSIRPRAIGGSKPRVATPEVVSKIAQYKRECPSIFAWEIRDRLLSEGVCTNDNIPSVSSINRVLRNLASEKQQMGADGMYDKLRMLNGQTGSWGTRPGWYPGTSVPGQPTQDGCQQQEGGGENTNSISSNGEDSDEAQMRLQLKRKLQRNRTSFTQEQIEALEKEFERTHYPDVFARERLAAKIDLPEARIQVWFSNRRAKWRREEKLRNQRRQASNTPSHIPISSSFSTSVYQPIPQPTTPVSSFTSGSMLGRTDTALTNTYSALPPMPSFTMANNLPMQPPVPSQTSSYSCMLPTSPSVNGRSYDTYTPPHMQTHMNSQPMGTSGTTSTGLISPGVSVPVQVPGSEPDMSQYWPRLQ
Summary of the method: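 Readout: reporter transcript fluorescence after RT-PCR and capillary electrophoresis. Cells: HepG2, transiently transfected with cis-regulated MRTUs. Exposure 24 h. Gain or loss of signal fitted bidirectionally relative to DMSO.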

[8] = ATG_PXRE_CIS: Attagene CIS-FACTORIAL HepG2 Assay for human Pregnane X Receptor Element (PXRE) (AID 2282957); conditions: HepG2 Attagene CIS-FACTORIAL PXRE reporter, mRNA; actives raise or lower the signal
Summary of the method: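 Bidirectional activity, baselined to DMSO, derived from reporter mRNA fluorescence (RT-PCR plus capillary electrophoresis) in HepG2 cells bearing cis-promoter reporter units, 24 h exposure.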

[9] = ATG_RORE_CIS: Attagene CIS-FACTORIAL HepG2 Assay for human RAR-related Orphan Receptor Element (RORE) (AID 2282959); conditions: HepG2 Attagene cis-factorial RORE reporter, mRNA; actives raise or lower the signal
Summary of the method: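 Transient MRTU transfection of human HepG2 liver cells (FuGene 6); 24 h compound exposure; TriZol RNA, oligo(dT) RT, PCR, FAM labeling, HpaI cut, CE fragment analysis. DMSO = negative control/baseline.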

[10] = ATG_Sox_CIS: Attagene CIS-FACTORIAL HepG2 Assay for human SRY-box transcription factor (SOX) (AID 2282960); conditions: HepG2 Attagene cis-factorial SOX reporter, mRNA; actives raise or lower the signal
Summary of the method: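 Endogenous factor activity in human liver HepG2 cells carrying transfected cis-regulated reporter units. RNA taken 24 h post-dose, reverse-transcribed, PCR-amplified and sized by capillary electrophoresis. Gain or loss of signal fitted relative to DMSO.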

[11] = target: Transcription factor Sp1 (Homo sapiens) (UniProt P08047); assay: ATG_Sp1_CIS: Attagene CIS-FACTORIAL HepG2 Assay for human Specificity Protein 1 (Sp1) (AID 2282961); conditions: HepG2 Sp1 cis-reporter transcription, actives raise or lower the signal
Sequence of Transcription factor Sp1 (Homo sapiens) (P08047 whole entry, looked up): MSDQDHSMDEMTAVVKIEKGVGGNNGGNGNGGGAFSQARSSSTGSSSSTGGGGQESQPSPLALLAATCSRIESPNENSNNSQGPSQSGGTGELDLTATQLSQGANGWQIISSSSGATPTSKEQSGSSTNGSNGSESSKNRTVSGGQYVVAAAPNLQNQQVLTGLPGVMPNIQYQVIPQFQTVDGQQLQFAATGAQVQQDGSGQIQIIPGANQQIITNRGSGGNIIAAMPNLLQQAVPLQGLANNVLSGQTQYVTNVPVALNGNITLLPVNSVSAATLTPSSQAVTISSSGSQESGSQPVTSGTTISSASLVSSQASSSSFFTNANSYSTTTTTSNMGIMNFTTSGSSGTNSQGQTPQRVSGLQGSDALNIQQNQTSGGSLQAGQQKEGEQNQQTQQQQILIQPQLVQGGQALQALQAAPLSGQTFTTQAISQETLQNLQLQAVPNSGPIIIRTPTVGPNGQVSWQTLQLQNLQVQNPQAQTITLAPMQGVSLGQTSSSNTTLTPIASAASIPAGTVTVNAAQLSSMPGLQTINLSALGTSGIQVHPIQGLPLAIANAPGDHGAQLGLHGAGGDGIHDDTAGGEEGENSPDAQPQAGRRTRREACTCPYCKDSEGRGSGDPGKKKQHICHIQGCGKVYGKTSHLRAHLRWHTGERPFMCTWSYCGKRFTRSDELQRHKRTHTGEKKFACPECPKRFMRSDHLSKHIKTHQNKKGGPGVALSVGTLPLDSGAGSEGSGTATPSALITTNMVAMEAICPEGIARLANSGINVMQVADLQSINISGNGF
Summary of the method: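 Transient MRTU-transfected HepG2, 24 h compound exposure. Total RNA → oligo(dT) RT → PCR of reporter → 6-FAM primer extension → HpaI digest → CE. Endpoint fitted both directions vs DMSO.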

[12] = ATG_SREBP_CIS: Attagene CIS-FACTORIAL HepG2 Assay for human Sterol Regulatory Element Binding (SREBP) (AID 2282962); conditions: HepG2 Attagene cis-factorial SREBP reporter, mRNA; actives raise or lower the signal
Summary of the method: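 Readout: fluorescent reporter-transcript peaks resolved by capillary electrophoresis after RT-PCR. Cells were human HepG2 carrying transfected cis-promoter reporter constructs, dosed for 24 h. Gain or loss of signal was fitted against DMSO controls.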

[13] = target: Signal transducer and activator of transcription 3 (Homo sapiens) (UniProt P40763); assay: ATG_STAT3_CIS: Attagene CIS-FACTORIAL HepG2 Assay for human Signal Transducer and Activator of Transcription 3 (STAT3) (AID 2282963); conditions: HepG2, Attagene cis-factorial STAT3 reporter transcription; actives raise or lower the signal
Sequence of Signal transducer and activator of transcription 3 (Homo sapiens) (P40763 whole entry, looked up, the tested form may be a part): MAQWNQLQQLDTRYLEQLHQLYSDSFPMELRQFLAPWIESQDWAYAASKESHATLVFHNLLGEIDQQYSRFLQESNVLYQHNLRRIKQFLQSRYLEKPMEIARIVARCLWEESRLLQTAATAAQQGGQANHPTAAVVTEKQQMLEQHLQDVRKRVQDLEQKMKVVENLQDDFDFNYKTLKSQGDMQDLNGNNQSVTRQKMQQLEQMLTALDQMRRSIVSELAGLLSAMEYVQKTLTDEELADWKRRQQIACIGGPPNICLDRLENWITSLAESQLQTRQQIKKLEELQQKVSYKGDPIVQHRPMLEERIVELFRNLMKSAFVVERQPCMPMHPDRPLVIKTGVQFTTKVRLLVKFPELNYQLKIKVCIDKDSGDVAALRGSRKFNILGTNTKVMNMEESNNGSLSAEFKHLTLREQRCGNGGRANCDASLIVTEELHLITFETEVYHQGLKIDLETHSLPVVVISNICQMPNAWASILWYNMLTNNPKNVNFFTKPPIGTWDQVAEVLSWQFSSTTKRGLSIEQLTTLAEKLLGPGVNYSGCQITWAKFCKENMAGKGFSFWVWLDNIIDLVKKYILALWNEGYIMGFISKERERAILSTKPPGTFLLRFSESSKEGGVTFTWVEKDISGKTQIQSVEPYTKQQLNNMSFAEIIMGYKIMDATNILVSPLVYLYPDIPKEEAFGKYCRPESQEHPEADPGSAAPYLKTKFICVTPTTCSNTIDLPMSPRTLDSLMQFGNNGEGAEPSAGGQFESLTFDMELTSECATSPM
Summary of the method: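 Readout: fluorescent reporter mRNA fragments resolved by capillary electrophoresis. Setup: HepG2 transfected with MRTUs reporting endogenous transcription-factor activity, dosed 24 h. Gain or loss of signal fitted bidirectionally against DMSO control.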

[14] = ATG_TA_CIS: Attagene CIS-FACTORIAL HepG2 Assay for human TA Basal Promoter (AID 2282964); conditions: HepG2 Attagene CIS-factorial TA basal promoter reporter; actives raise or lower the signal
Summary of the method: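 Background-control readout: TA basal promoter reporter mRNA, fitted in both directions relative to DMSO. Measured by RT-PCR and capillary electrophoresis 24 hours after treating HepG2 human liver cells transiently carrying multiplexed cis-regulated reporter constructs.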

[15] = ATG_TCF_b_cat_CIS: Attagene CIS-FACTORIAL HepG2 Assay for human T-Cell-Factor with beta-catenin (TCF/b-cat) (AID 2282965); conditions: HepG2 TCF/beta-catenin cis-reporter transcription, actives raise or lower the signal
Summary of the method: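 HepG2, transient MRTU transfection, cis-element-driven reporters (endogenous TFs). 24 h compound exposure. Readout: reporter mRNA by RT-PCR + 6-FAM primer extension, HpaI digest, capillary electrophoresis. Gain/loss fit vs DMSO baseline.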

[16] = ATG_TAL_CIS: Attagene CIS-FACTORIAL HepG2 Assay for human TAL Basal Promoter (AID 2282966); conditions: HepG2 Attagene cis-factorial TAL promoter reporter; actives raise or lower the signal;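 further: background control endpoint measuring basal TAL promoter reporter mRNA not a specific factor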
Summary of the method: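 Human hepatoma HepG2 cells, transfected with promoter-regulated reporter units, were treated 24 h. Reporter transcript levels, measured through RT-PCR and capillary electrophoresis, were fitted for gain or loss relative to DMSO.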

[17] = ATG_PBREM_CIS: Attagene CIS-FACTORIAL HepG2 Assay for human Phenobarbital-responsive Enhancer Module (PBREM) (AID 2282955); conditions: HepG2 PBREM cis-reporter, Attagene multiplexed transcription; actives raise or lower the signal
Summary of the method: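 Endogenous transcription factors in human liver HepG2 cells drive a PBREM cis-element reporter, whose transcript level after 24 h treatment is quantified by RT-PCR with capillary electrophoresis; activity fitted in both directions against DMSO.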

[18] = ATG_PPRE_CIS: Attagene CIS-FACTORIAL HepG2 Assay for human Peroxisome Proliferator-activated Response Element (PPRE) (AID 2282958); conditions: HepG2 PPRE cis-element reporter, Attagene transcription factor profiling; actives raise or lower the signal
Summary of the method: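 HepG2, transient MRTU transfection (cis promoter elements, endogenous TFs). 24 h dosing. RNA → oligo(dT) RT → PCR → 6-FAM primer extension → HpaI digest → CE. Bidirectional fit vs DMSO.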

[19] = ATG_M_06_CIS: Attagene CIS-FACTORIAL HepG2 Assay for M06 Transcription Factor (Internal Marker) (AID 2282950); conditions: HepG2 Attagene CIS-FACTORIAL M06 internal marker reporter; actives raise or lower the signal
Summary of the method: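 Serves as a background control readout. Transfected HepG2 exposed to compounds for 24 h, then reporter transcripts quantified by fluorescent RT-PCR and capillary electrophoresis. Both directions fitted against DMSO baseline.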

Measured: AC50

CC(C)COC(=O)c1ccccc1C(=O)OCC(C)C
active: [1] 167 µM | [6] 109 µM | [7] 100 µM | [8] 26.1 µM | [9] 44.3 µM | [14] 56.4 µM
not listed: [17] | [18] | [19]
inactive: all other assays above

CCCCC(CC)COC(=O)c1ccc(C(=O)OCC(CC)CCCC)c(C(=O)OCC(CC)CCCC)c1 (stereo not given)
not listed: [14] | [19]
inactive: all other assays above

C1=Cc2cccc3cccc1c23
active: [8] 16.2 µM
not listed: [19]
inactive: all other assays above

CN(C)C(=O)Nc1ccc(Cl)cc1
not listed: [14] | [19]
inactive: all other assays above

CN(C)[C@@H]1C(=O)C(C(N)=O)=C(O)[C@@]2(O)C(=O)C3=C(O)c4c(O)cccc4[C@@](C)(O)[C@H]3C[C@@H]12
active: [8] 27.6 µM
not listed: [3] | [9] | [14]
inactive: all other assays above

Nc1cc(Cl)cc(C(=O)O)c1Cl
active: [8] 65 µM
not listed: [19]
inactive: all other assays above

Cc1ccc(N)cc1
not listed: [14] | [18] | [19]
inactive: all other assays above

CCCCCCCCCCCCCN1CC(C)OC(C)C1 (stereo not given)
active: [8] 8 µM
not listed: [14] | [17] | [19]
inactive: all other assays above

CCC12COCN1COC2
not listed: [14] | [19]
inactive: all other assays above

O=[N+]([O-])C(Br)(CO)CO
active: [1] 164 µM | [3] 25 µM | [5] 158 µM | [7] 100 µM | [8] 158 µM | [9] 100 µM | [10] 170 µM | [11] 145 µM | [15] 100 µM
inactive: [2] | [4] | [6] | [17] | [18] | [12] | [13] | [16]

CCNS(=O)(=O)C(F)(F)C(F)(F)C(F)(F)C(F)(F)C(F)(F)C(F)(F)C(F)(F)C(F)(F)F
inactive: [1] | [2] | [3] | [4] | [6] | [7] | [18] | [9] | [10] | [11] | [12] | [13] | [14] | [15] | [16]
active: [5] 130 µM and 218 µM and 80.8 µM | [6] 114 µM and 150 µM | [17] 96.5 µM and 61.9 µM and 34.7 µM | [7] 96.5 µM | [8] 3.71 µM and 6.95 µM and 12.9 µM | [18] 146 µM and 29.8 µM | [10] 96.5 µM | [12] 148 µM | [15] 169 µM

CN(C)c1ccc(C(=O)c2ccc(N(C)C)cc2)cc1
active: [8] 3.72 µM
not listed: [14] | [19]
inactive: all other assays above

CCN(CC)N=O
not listed: [14] | [17] | [19]
inactive: all other assays above

Source: PubChem BioAssay (EPA / NIEHS)
